Where “and” joins values, the source holds several entries; their conditions need not be identical. Equal entries are not always repeated. Structures can show the parent of a compound that is named as a salt.
Experiments:
Test in all cases: cell viability relative to vehicle control; higher = less cytotoxic
Settings in all cases: 10 µM
K562 = tested on: K562
How it was run: (§1)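 Mutant clones made by CRISPR editing and their isogenic wild-type counterparts, from four leukaemia lines, were exposed to a single 10 µM dose of each library compound for 48 h. The supernatant was then removed and CellTiter-Glo luminescence was read. Viability was reported as percent of the on-plate vehicle control.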

MARIMO = tested on: MARIMO
How it was run: as §1

MOLM14 = tested on: MOLM14
How it was run: as §1

OCI-AML2 = tested on: OCI-AML2
How it was run: as §1

Compound | cell viability (K562; SRSF2 genotype: SRSF2 P95H/wt) | cell viability (K562; SRSF2 genotype: SRSF2 wt/wt) | cell viability (MARIMO; SRSF2 genotype: SRSF2 P95H/wt) | cell viability (MARIMO; SRSF2 genotype: SRSF2 wt/wt) | cell viability (MOLM14; SRSF2 genotype: SRSF2 P95H/wt) | cell viability (MOLM14; SRSF2 genotype: SRSF2 wt/wt) | cell viability (OCI-AML2; SRSF2 genotype: P95H/wt) | cell viability (OCI-AML2; SRSF2 genotype: wt/wt)
Oc1cccc(O)c1O [Pyrogallol] | 96.9% and 103% | 102% | 108% | 104% | 102% | 104% | 102% | 112%
Cc1cc(O)c(C(=O)CCC(C)C)c(=O)o1 [Pogostone] | 104% and 98.3% | 101% | 95.7% | 106% | 96.5% | 99.5% | 95.9% | 99.5%
CCOC(=O)c1ccc(C#Cc2ccc3c(c2)C(C)(C)CCS3)nc1 [Tazarotene (Avage)] | 81% and 84.7% | 78.1% | 46.6% | 40.8% | 76.2% | 88.1% | 14.1% | 27.8%
CCCCCC1C(=O)CCC1CC(=O)OCCC (stereo not drawn) [Prohydrojasmon] | 100% and 102% | 109% | 98.6% | 98.6% | 95.8% | 106% | 110% | 118%
CC(=CCNc1ncnc2nc[nH]c12)CO [Trans-Zeatin] | 100% and 95.4% | 104% | 99% | 108% | 98.3% | 103% | 104% | 97.4%
O=C(O)CCCCCCCC(O)C(O)CCCCCCO (stereo not drawn) [Aleuritic Acid] | 105% and 100% | 97.5% | 107% | 112% | 98.4% | 107% | 97.2% | 101%
COC(c1ccccc1)(c1ccccc1)[C@H](Oc1nc(C)cc(C)n1)C(=O)O [Ambrisentan] | 103% and 96.5% | 98.8% | 95.2% | 109% | 102% | 103% | 102% | 105%
O=C1CCc2cc(OCCCCc3nnnn3C3CCCCC3)ccc2N1 [Cilostazol] | 97.9% and 98.4% | 96.8% | 103% | 102% | 100% | 101% | 109% | 97.9%
COc1c(O)cc2c(c1O)[C@@H]1O[C@H](CO)[C@@H](O)[C@H](O)[C@H]1OC2=O [Bergenin (Cuscutin)] | 100% and 84% | 86.1% | 89.2% | 99% | 85.6% | 91.9% | 91% | 94.1%
COC(=O)C1=C(C)NC(C)=C(C(=O)OCCN2CCN(C(c3ccccc3)c3ccccc3)CC2)C1c1cccc([N+](=O)[O-])c1 (stereo not drawn) [Manidipine dihydrochloride (CV-4093)] | 60.3% and 62.1% | 53.6% | 67.1% | 68.6% | 55.2% | 57.7% | 42.5% | 46.8%
N=C(N)N [Guanidine (Aminoformamidine) HCl] | 94.2% and 97% | 103% | 104% | 98.3% | 97% | 98.7% | 102% | 98.1%

Source: the supplement of paper PMC10981050
